# This excerpt belongs to a sample that is enriched for hits.
# DT40 TDP1 no CPT: qHTS for Inhibitors of human tyrosyl-DNA phosphodiesterase 1 (TDP1): qHTS in cells in absence of CPT | DT40 Tdp1-/- hTDP1 cells, no CPT, ATP luminescence, 48 h | Potency, µM (highest dose often 46.2 µM), hits mostly inhibitors | 420,000 tested, 15% active; note: nearly all actives have a fitted effect of over 55% in size
#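 Growth of hTDP1-complemented DT40 Tdp1-knockout cells is measured by ATP luminescence after at least 48 hr compound exposure at 37 °C, with DMSO substituting for the 20 nM CPT used in the parallel screen.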
# IL-1B inflam inh: inflammasome signaling inhibition, IL-1 beta readout. activity change, % at 57.5 µM. AID 743279. THP-1 LPS/ATP IL-1B secretion, AlphaLISA, 16 h; stronger effect = lower value. 360,000 tested, 4.7% active; in the data active = activity change below about -50%; inconclusive = mostly about -30% to -49%
#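 Secreted IL-1B measured by AlphaLISA bead assay after 16 h compound exposure of THP-1 cells; compounds (final up to 57.5 uM) added 1 h before LPS (250 ng/mL) and ATP (1.25 mM) stimulation; lower signal means less secretion.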
# HT1080 IDH1KD tx: toxicity to HT-1080 IDH1 knockdown cells (counter line). AID 686971. HT-1080 IDH1 knockdown viability, ATP luminescence, 48 h. Potency, µM (doses to about 46.1 µM), most hits filed as cytotoxic. 360,000 tested, 2% active
#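 In this qHTS, HT-1080 cells depleted of IDH1 are exposed for 48 h at 37 °C to compound titrations. Toxicity is scored from CellTiter-Glo luminescence, with DMSO as full viability and medium alone as none.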
# HT1080-NT tox: kills 2HG-producing HT-1080-NT fibrosarcoma cells; HT-1080-NT fibrosarcoma viability, CellTiter-Glo ATP luminescence, 48 h; Potency, µM (titrated, usually from 46.1 µM), most hits filed as cytotoxic; 360,000 tested, 1.6% active; AID 686970;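 note: NT is the 2HG producing partner of a matched IDH1 knockdown line; nearly all actives have a fitted effect of over 55% in size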
#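 Toxicity toward the 2HG-producing NT line was scored as %Activity, normalised to DMSO and no-cell wells, from CellTiter-Glo luminescence after 48 hours' treatment.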
# ALOX12 inh: blocks human arachidonate 12S-lipoxygenase | P18054 | purified 12hLO, xylenol orange hydroperoxide absorbance | Potency, µM (series often up to 108 µM), most hits filed as inhibitors | 580,000 tested, 1.1% active | AID 1671190
# Target sequence (P18054 whole entry, looked up): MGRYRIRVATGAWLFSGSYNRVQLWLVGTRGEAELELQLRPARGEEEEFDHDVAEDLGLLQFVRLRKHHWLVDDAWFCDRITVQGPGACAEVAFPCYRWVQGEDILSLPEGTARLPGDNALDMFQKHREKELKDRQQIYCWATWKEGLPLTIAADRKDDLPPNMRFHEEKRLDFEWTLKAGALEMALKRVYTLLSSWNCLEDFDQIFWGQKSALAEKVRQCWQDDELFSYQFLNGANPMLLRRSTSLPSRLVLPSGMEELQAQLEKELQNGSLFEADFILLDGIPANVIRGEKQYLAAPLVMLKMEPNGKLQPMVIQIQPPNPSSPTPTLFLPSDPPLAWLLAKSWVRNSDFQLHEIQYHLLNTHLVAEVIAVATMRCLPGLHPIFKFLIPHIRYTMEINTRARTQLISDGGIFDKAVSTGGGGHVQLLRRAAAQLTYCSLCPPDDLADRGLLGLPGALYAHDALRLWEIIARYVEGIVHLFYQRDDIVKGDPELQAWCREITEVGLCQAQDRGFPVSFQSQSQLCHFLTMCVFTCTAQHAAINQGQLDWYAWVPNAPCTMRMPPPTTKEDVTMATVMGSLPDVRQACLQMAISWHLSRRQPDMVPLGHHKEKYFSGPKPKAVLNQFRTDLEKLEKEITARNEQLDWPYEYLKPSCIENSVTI
#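 Purified human 12hLO at 150 nM in 25 mM Hepes, 0.01% Triton X-100, pH 7.0, preincubated 15 min at room temperature with compound. Reaction started with 40 uM arachidonic acid, 30 min at room temperature. Hydroperoxide measured by Fe-xylenol orange, 573/405 nm absorbance ratio.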
# TDP1 cell CPT: DT40-hTDP1 cell growth loss with CPT; chicken DT40 Tdp1-/-;hTDP1 cells + 20 nM CPT, ATP luminescence, 48 h; Potency, µM (titrated, usually from 46.2 µM), actives largely listed as inhibitors; 420,000 tested, 12% active; AID 686979; note: nearly all actives have a fitted effect of over 55% in size
#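 Cell growth measured by CellTiter-Glo luminescence after a minimum 48 h, 37 C compound exposure with 20 nM CPT in Tdp1-knockout DT40 cells stably expressing hTDP1, seeded 400/well; qHTS titration format.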
# Numbers stand for hits; - = inactive; ? = inconclusive; . = no result given; ! = a repeat was not active; [ ] = another dose, or the depositor's remark. Unless noted, calls come from the whole dose curve; as a rule, active = well fitted curve in the direction sought with a large enough effect; inconclusive = small, poorly fitted or top-dose-only effect, or another doubt; inactive = no such curve, though single readings can be large; an effect the other way counts as inactive or inconclusive.
SMILES,DT40 TDP1 no CPT,IL-1B inflam inh,HT1080 IDH1KD tx,HT1080-NT tox,ALOX12 inh,TDP1 cell CPT
O=C(c1ccncc1)N1CCC2(CC1)CC(N(Cc1ccc(F)cc1)C1CC1)CCO2 (stereo unspecified),.,.,.,.,-,.
CC[C@@]12C(=O)N(c3cccc(Cl)c3)C(=O)N1[C@H](c1ccc(Br)cc1)[C@@H]1C(=O)N(C(C)(C)C)C(=O)[C@@H]12,16.4µM,-,-,-,?,25.9µM
Cc1nc(-c2cccc(F)c2)sc1CCNC(=O)CC(C)C,.,.,.,.,-,.
Cc1cccc(C(=O)NC2CCN(c3cc(-c4cccs4)[nH]n3)C2)c1 (stereo unspecified),.,.,.,.,-,.
CC(=O)c1cccc(NC(=O)C2(c3ccccc3)CCCC2)c1,.,.,.,.,-,.
O=C(c1nn2c(C(F)(F)F)cc(-c3ccco3)nc2c1Br)N1CCCCCC1,.,.,.,.,-,.
CN1CCCN(C(c2ccccc2)c2ccc(Cl)cc2)CC1 (stereo unspecified),6µM,-,18µM,18µM,?,?
COc1ccc(C(=O)NCCc2ccc(F)cc2)cc1OC,-,-,-,-,-,-
COc1ccc(C2C(C(=O)c3ccc(C)o3)=C(O)C(=O)N2c2cc(C)on2)cc1OC (stereo unspecified),-,-,-,-,?,-
Cc1ccc(Cl)cc1-n1ncc2c(N3CCC(C)CC3)ncnc21,9.2µM,.,.,.,-,23µM
C=CCNC1=C2C[C@@H](C)C[C@H](OC)[C@H](O)[C@@H](C)/C=C(\C)[C@H](OC(N)=O)[C@@H](OC)/C=C\C=C(/C)C(=O)NC(=CC1=O)C2=O,0.38µM,.,.,.,.,1.1µM
Cc1cccc(NC(=S)NNc2cccc(Cl)c2)c1,18µM,-,?,23µM,?,16µM
Cc1cccc(CNC(=O)c2c3n(c(C)cc2=O)-c2ccccc2SC(c2sccc2C)C3)n1 (stereo unspecified),-,.,.,.,-,-[9.04 µM]
CS(=O)(=O)N(CC(=O)Nc1ccccc1C(=O)NCc1ccco1)c1ccccc1F,-,-,-,-,-,-
Cc1cccc(NC(=O)CCNS(=O)(=O)c2ccc3c(c2)CCN3C(=O)C2CC2)c1,21µM,.,.,.,-,18µM
CCOc1ccc2cc(-c3nnc(Nc4ccccc4F)s3)c(=O)oc2c1,?,.,.,.,-,?
CC(C)c1cccc(-c2ccc3c(c2)S(=O)(=O)c2cccc(C(=O)NCc4ccccc4)c2C3=O)c1,23µM,-,-,-,-,?
CONC(=O)c1ccc(C#N)cc1,.,.,.,.,-,.
COc1ccc(-c2c(C)c3cc(OC(C)=O)ccc3oc2=O)cc1OC,.,.,.,.,-,.
CC1=C(/C=C/C(C)=N\NC(=O)c2ccncc2)C(C)(C)CCC1,?,-,-,-,-,?
COc1ccc(CN(C)C(=O)C2CSC3(C)CCC(=O)N23)cc1OC (stereo unspecified),-,-,-,-,-,-
COc1ccc(N(C(=O)C2CC2)C2C=CS(=O)(=O)C2)c(OC)c1 (stereo unspecified),.,.,.,.,-,.
COc1ccc(NC(=O)C2Cc3c(-c4cccc(NC(C)=O)c4)ccnc3O2)cc1 (stereo unspecified),3.3µM,-,?,?,-,3.7µM
CN1N=C(C(=O)N=c2sc3ccccc3n2C)CCC1=O,-,-,-,-,-,-
O=C(N[C@H]1CO[C@H]2[C@@H]1OC[C@@H]2Nc1nccc(-c2ccc(-c3ccccc3)cc2)n1)C1CCCCC1,.,.,.,.,-,.
SMILES,DT40 TDP1 no CPT,IL-1B inflam inh,HT1080 IDH1KD tx,HT1080-NT tox,ALOX12 inh,TDP1 cell CPT
CC(C)(C)c1ccc(NC(=O)c2cc(C3CCCN(S(=O)(=O)c4cccc5cccnc45)C3)on2)cc1 (stereo unspecified),11.6µM,-,?,-,-,23.1µM
CCCN1C(=O)c2ccccc2NC1c1ccc(Br)cc1 (stereo unspecified),?,-51,-,?,-,-
Cc1ccc(Cl)cc1NC(=O)C1CCN(c2nc3ccccc3n3cccc23)CC1,16.4µM,.,.,.,-,?
CC1=C(c2ccc(C)cc2)S(=O)(=O)NC1=NCc1ccccc1Cl,20.6µM,.,.,.,?,23.1µM
CC(C)CNC[C@H]1O[C@H](Cc2cc(CN(C)Cc3ccccc3)on2)CC[C@@H]1O,.,.,.,.,-,.
NNc1cc(Cl)c(Cl)cc1Cl,.,.,.,.,7.1µM,.
CCN(CC)C(=O)C1CCN(c2nnc(C)c3c(C)n(-c4ccc(Cl)cc4)nc23)CC1,-,.,.,.,-,-
O=C(Cc1ccc([N+](=O)[O-])cc1)Nc1cccnc1,-,-,-,-,-,-
Cc1ccc(N(CC(=O)NC2CCCCC2)C(=O)CNC(=O)c2ccco2)cc1C,-,-,-,-,-,-
O=C(NCc1ccc2c(c1)OCO2)c1ccc(N2CC3CC(C2)[C@H]2CCCC(=O)N2C3)nc1 (stereo partly specified),.,.,.,.,-,.
COc1ccc(-n2nnnc2C(c2ccnc3ccccc23)N2CCN(C/C=C/c3ccccc3)CC2)cc1 (stereo unspecified),4.6µM,?,?,?,?,7.3µM
Cc1ccc(NC(=O)CSc2nc3ccccc3nc2N2CCOCC2)cc1,16µM,-,-,?,-,?
Cc1ccc(S(=O)(=O)Nc2cccc3cccnc23)c(C)c1,.,.,.,.,-,.
CCOc1ccccc1CNC(=O)C(C)n1nc(C)c2c(C)n(-c3ccccc3)nc2c1=O (stereo unspecified),?,-,-,-,-,23µM
CCN(CC)C(=O)c1oc2ccc(S(=O)(=O)N3CCCCCC3)cc2c1C,23µM,-,-,?,-,?
NNC(=O)c1cc2c(N3CCC(Cc4ccccc4)CC3)ncnc2s1,23µM,-,?,?,-,16µM
COc1ccc(-n2c(=O)c(-c3ccccc3)nc3cnc(N4CCOCC4)nc32)cc1,-,.,.,.,?,-
CCc1noc(C)c1C(=O)Nc1nc(-c2ccc(OC)cc2OC)cs1,16µM,-,-,-,?,?
NCC(=O)Nc1ccc(Cl)cc1C(=O)c1ccc[nH]1,0.12µM,-,-,-,-,0.16µM
COC(=O)c1cc2c(ccn2-c2ccc(F)cc2)n1Cc1ccc(OC(C)=O)cc1,?,-,-,-,?,?
CC(C)Cn1c(CN2CCC(Cc3ccccc3)CC2)nc2c1c(=O)n(C)c(=O)n2C,.,.,.,.,-,.
O=C(NC[C@H]1OC[C@@H](NC2CCC(F)(F)CC2)[C@@H]1O)N1CCOCC1,.,.,.,.,-,.
